Most compounds without a hit are left out; they make up all but 19% or so of the library.
IL-1B inflam inh: inhibitors of inflammasome signaling (IL-1 beta secretion). hit rate 4.7% among 360,000. THP-1 LPS/ATP IL-1B secretion, AlphaLISA, 16 h; hits give low values. activity change, % at 57.5 µM; in the data active means activity change below about -50%; inconclusive means mostly about -30% to -49%; further: on the % scale 0 is the no-effect control and ±100 the full control effect
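Secreted IL-1B measured by AlphaLISA bead assay after 16 h compound exposure of THP-1 cells; compounds (final up to 57.5 uM) added 1 h before LPS (250 ng/mL) and ATP (1.25 mM) stimulation; lower signal means less secretion.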
DT40 TDP1 no CPT: qHTS for Inhibitors of human tyrosyl-DNA phosphodiesterase 1 (TDP1): qHTS in cells in absence of CPT. AID 686978, 2013. hit rate 15% among 420,000. Potency, µM (highest dose often 46.2 µM), for inactives: top-dose activity change, negative = growth inhibition, actives largely listed as inhibitors. DT40 Tdp1-/- hTDP1 cells, no CPT, ATP luminescence, 48 h; further: potency means the concentration at half of the fitted maximal effect; on the % scale 0 is the no-effect control and ±100 the full control effect; nearly all actives have a fitted effect of over 55% in size
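Compound effects on proliferation are scored in DT40 Tdp1-/-;hTDP1 cells in the absence of CPT. ATP levels (CellTiter-Glo luminescence) are recorded after a ≥48 hr, 37 °C incubation.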
Chronic BCR inh: inhibitors of chronic active B-cell receptor signaling. ABC-DLBCL IkBa-CBG/CBR reporter, luminescence ratio, 4 h. Potency, µM (doses to about 46.1 µM), for the others: at the top dose activity change, negative = inhibition, most hits filed as inhibitors. hit rate 0.05% among 340,000. AID 493014; active means well fitted inhibition curve with a large enough effect in the signal ratio, with a control signal flat, not every such curve was filed as active; inconclusive means small, poorly fitted or top-dose-only effect, or effect the other way, or a change in a side signal; the % refers to the signal ratio;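 further: potency means the concentration at half of the fitted maximal effect; plate controls were basal doxycycline-induced cells for no effect and cells given 10 µM MG132 for full effect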
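TMD8 ABC-DLBCL cells carrying doxycycline-inducible green luciferase fused to IkappaBalpha plus unfused red luciferase were exposed to compounds (up to 46 uM) for 4 hrs at 37C. Activity came from the overlap-corrected green/red luminescence ratio.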
MCF10A rereplic: inducers of DNA re-replication in MCF 10A breast cells; MCF 10A DNA re-replication, Hoechst nuclear intensity, 48 h; Potency, µM (top dose mostly 46.1 µM), for inactives: at the top dose activity, positive = re-replication, actives largely listed as activators; AID 624296; hit rate 2.9% among 350,000; further: potency means the concentration at half of the fitted maximal effect; % of control where 0% means no effect; nearly all actives have a fitted effect of over 50% in size
TDP1 cell CPT: growth inhibition of DT40 Tdp1-/-;hTDP1 cells with camptothecin (screen for TDP1 inhibitors); Potency, µM (titrated, usually from 46.2 µM), for the others: at the top dose activity change, negative = growth inhibition, hits mostly inhibitors; chicken DT40 Tdp1-/-;hTDP1 cells + 20 nM CPT, ATP luminescence, 48 h; AID 686979; hit rate 12% among 420,000; further: potency means the concentration at half of the fitted maximal effect; on the % scale 0 is the no-effect control and ±100 the full control effect; nearly all actives have a fitted effect of over 55% in size
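Cell growth measured by CellTiter-Glo luminescence after a minimum 48 h, 37 C compound exposure with 20 nM CPT in Tdp1-knockout DT40 cells stably expressing hTDP1, seeded 400/well; qHTS titration format.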
SW480 rereplic: inducers of DNA re-replication in SW480 colon cancer cells; SW480 DNA re-replication, Hoechst DNA content imaging, 48 h; Potency, µM (highest dose often 46.1 µM), without a hit: at the top dose re-replication activation, usual class: activators; hit rate 1.8% among 340,000; AID 624297; further: potency means the concentration at half of the fitted maximal effect; % of control where 0% means no effect; nearly all actives have a fitted effect of over 55% in size
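Quantitative HTS format with DMSO vehicle controls; 48 hr drug incubation at 37 C, then 40 min Hoechst staining and scanning imager measurement at 405 nm excitation.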
An asterisk follows results filed as active; ? = inconclusive; · = no result shown; ! = a repeat was not active; [ ] = dose if it differs, or a comment. Unless noted, the call rests on the fitted dose curve; in most records, active means well fitted curve in the direction sought with a large enough effect; inconclusive means small, poorly fitted or top-dose-only effect, or another doubt; inactive means no such curve, though single readings can be large; an effect the other way counts as inactive or inconclusive.

SMILES | IL-1B inflam inh | DT40 TDP1 no CPT | Chronic BCR inh | MCF10A rereplic | TDP1 cell CPT | SW480 rereplic
CC1CCN(CC(=O)n2c3c(c4ccccc42)CCCC3)CC1 | -14 | ? | ? | 3% | ? | -2%
CCc1nc2ccc(C(=O)Nc3cc(-c4ccccc4)ccc3OC)cn2c1N(C)CCC(C)C | ? | 21µM* | · | · | 18µM* | ·
CCc1ccc(Nc2nnc(SCC(=O)NC(=O)c3cccn3C)s2)cc1 | 38 | -6% | ? | 18µM* | -12% | ?
CN(C)S(=O)(=O)N1CCC(Oc2cccc(C(=O)NC3CCOC3)c2)CC1 (centres undefined) | 16 | -15% | -1% | 13% | -20% | 0%
O=C(CSc1nc(=O)[nH]c2c1CCCC2)Nc1cc(C(F)(F)F)cc(C(F)(F)F)c1 | 16 | 23µM* | -1% | 4% | 18µM* | -5%
Cc1ccc(NC(=O)CS(=O)Cc2nc(-c3ccc(C)cc3)oc2C)cc1 (centres undefined) | -9 | 21µM* | -16% | -2% | ? | 1%
CC(C)N(Cc1ccccc1)C(=O)CN1C(=O)COc2ccc(S(=O)(=O)NC3CCCC3)cc21 | ? | 23µM*! | 0% | 12% | 26µM* | -8%
Cc1cccc2cc3c(nc12)SC(=NCC1CCCO1)N(Cc1ccco1)C3 (centres undefined) | -100* | 23µM* | ? | ? | ? | 5.8µM*
CCCN(C(=O)CCSc1ccc(F)cc1)c1c(N)n(Cc2ccccc2)c(=O)[nH]c1=O | 2 | -8% | 5% | 8% | -2% | 5%
C/C(=N\NC(=O)c1ccccc1OCc1ccc(F)cc1)c1ccccn1 | 52 | 5.2µM* | ? | 24% | 4.6µM* | 2%
Cc1nc2c(c(=O)n1CCC1=CCCCC1)c1nc3ccccc3nc1n2/N=C/c1ccco1 | -16 | 23µM* | 11% | ? | 16µM* | 10%
CCc1nc2ccc(C(=O)NC3CCN(Cc4ccccc4)CC3)cn2c1N(C)Cc1cc2ccccc2s1 | -66* | 21µM* | · | · | 26µM* | ·
CC(C)Cn1cnc2c(SCc3ccccc3F)nc(N)nc21 | -12 | ? | · | ? | ? | -14%
Cc1ccc(NC(=O)CN(C)S(=O)(=O)c2ccc3c(c2)CCC(=O)N3)c(C)c1 | · | -30% | · | · | -21% | ·
CC1(c2nnnn2C2CCCCC2)CCC(=O)N1Cc1ccc2c(c1)OCO2 (centres undefined) | 41 | -19% | · | · | -3% | ·
COC(=O)c1sccc1NC(=O)c1ccc(C(C)C)cc1 | 7 | -16% | ? | ? | -14% | 1%
C[C@H](Nc1ncnc2sc3c(c12)CCC3)C(=O)O | -4 | 1% | ? | -5% | 0% | -1%
CCOc1ccc(CCN2C(=S)N([C@@H](Cc3ccccc3)CN3CCC[C@@H]3CN3C(=S)NC[C@@H]3Cc3ccc(O)cc3)C[C@@H]2CC(C)C)cc1 | -20 | 9.2µM* | · | · | 9.2µM* | ·
CC1(C(=O)NS(=O)(=O)c2ccccc2)CCN1C(=O)CCc1ccccc1 (centres undefined) | -8 | -11% | · | · | -42% | ·
CC1(c2ccccc2)NC(=O)N(CC(=O)Nc2ccc3c(c2)CCC3)C1=O (centres undefined) | -19 | ? | -1% | 0% | -28% | 1%
Cc1ccccc1-n1c(SCC(=O)c2ccccc2)nnc1-c1ccc(F)cc1 | · | ? | -1% | · | ? | ·
O=C(CN1CCOCC1)N1CCN(c2nnc(-c3ccccc3)c3ccccc23)CC1 | -14 | -20% | -6% | -2% | ? | 1%
Cc1nc(C(=O)Nc2ccccc2)sc1C(=O)Nc1ccccc1 | -24 | ? | ? | 8% | 18µM* | 0%
COCCn1c(=NC(=O)c2ccc(S(=O)(=O)N3CCc4ccccc4C3)cc2)sc2cc(OC)ccc21 | 8 | ? | 1% | ? | -23% | -4%
CCOc1ccc(NC(=O)CC2C(=O)N(c3ccc(OC)c(Cl)c3)C(=S)N2C2CC2)cc1 (centres undefined) | 9 | ? | -7% | 13% | 7% | 19%
SMILES | IL-1B inflam inh | DT40 TDP1 no CPT | Chronic BCR inh | MCF10A rereplic | TDP1 cell CPT | SW480 rereplic
COc1ccc(S(=O)(=O)N(C(=O)c2ccncc2)c2ccc3oc4c(c3c2)CCCC4)cc1 | 23 | 21µM* | ? | 3.3µM* | 18µM* | ?
CC(C)c1cc(CNC(=O)C2CCC(=O)N(CCc3ccc(Cl)cc3)C2)on1 (centres undefined) | 9 | 0% | 6% | 10% | 4% | -10%
O=C(CSc1nc(Nc2ccccc2)nc(N2CCOCC2)n1)N1CCCC1 | -53* | 21µM* | ? | ? | ? | ?
CCCC(=O)Nc1nc2c(OC)ccc(OC)c2s1 | 4 | ? | ? | 0% | -28% | -3%
O=[N+]([O-])c1ccccc1CN1CCN(Cc2c[nH]c3ccccc23)CC1 | ? | 3.7µM* | -19% | 5% | 2.9µM* | 19%
C=CCNS(=O)(=O)NC(=O)C1=C(N2CCCC2)COC1=O | 0 | 2% | 4% | 5% | 7% | -23%
O=C(c1ccc(S(=O)(=O)N2CCc3ccccc3C2)cc1)N1CCCCC1 | 22 | 26µM* | -6% | 11% | ? | ?
CCN1CCN(c2nnc(-c3ccc(F)cc3)c3ccccc23)CC1 | ? | -12% | 5% | ? | -5% | ?
CCCOC(=O)c1ccc(NC(=O)Cc2cccs2)cc1 | 24 | ? | 0% | 1% | -9% | -1%
O=C(CSC1=NNC(c2ccccn2)S1)Nc1cccc(Cl)c1 (centres undefined) | 147 | 1.8µM* | -10% | ? | 1.8µM* | ?
O=C1C=C(c2cc3ccccc3s2)C[C@@H](c2ccc(Cl)cc2)C1 | -14 | ? | 4% | 2% | 9.2µM* | -4%
COc1ccc(CCNC(=O)c2ccc3c(c2)N(Cc2ccc(F)cc2)CCS3)c(OC)c1 | -55* | 13µM* | -2% | -1% | 15µM* | 3%
COCCNC(=O)CSc1c2c(nc3ccc(Cl)cc13)CCCC2 | ? | ? | ? | ? | 16µM* | 23%
COc1ccc(C2=NN(C(=O)CCC(=O)O)C(c3ccccc3F)C2)cc1 (centres undefined) | 7 | -3% | 18% | 3% | -3% | -5%
CCCCn1c(N)c(N(CC)C(=O)C2COc3ccccc3O2)c(=O)[nH]c1=O (centres undefined) | 9 | -10% | 0% | 1% | -13% | -3%

Screens as filed in PubChem.
